Consider 27 compounds from PubChem BioAssay (EPA / NIEHS).

The target of experiment [1] is Cellular tumor antigen p53 (Homo sapiens) (UniProt P04637). As to the kind of experiment: TOX21_p53_BLA_p2_ratio: Tox21 HCT-116 p53 Agonism Beta-lactamase Assay, Ratio, Phase 2 (AID 2283592). The method in brief:
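Ratio endpoint: beta-lactamase cleavage of CCF4-AM, blue (460 nm) over green (530 nm). HCT116 reporter line; 16 h treatment, 37C; substrate 2 h RT.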

Experiment [2] is described as follows: TOX21_p53_BLA_p3_viability: Viability Assessment in the Tox21 HCT-116 p53 Agonism Beta-lactamase Assay, Phase 3 (AID 2283593).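 Further: cells exposed to compound for 16 h before reading.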 The essentials: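 Cellular ATP was quantified by CellTiter-Glo luminescence, read after 30 min at room temperature. Beforehand, HCT116 cells (4000/well) received compound 5 h post-seeding, 217-fold diluted from DMSO, then incubated 16 h at 37C.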

Experiment [3] addresses Cellular tumor antigen p53 (Homo sapiens) (UniProt P04637). Put plainly: TOX21_p53_BLA_p3_ratio: Tox21 HCT-116 p53 Agonism Beta-lactamase Assay, Ratio, Phase 3 (AID 2283596). The essentials: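 Cells were seeded at 4000/well, rested 5 h at 37C, then dosed with DMSO compound solutions (217-fold dilution) for 16 h. CCF4-AM substrate was loaded for 2 h at room temperature, and the 460/530 nm emission ratio was fitted for gain of signal versus DMSO.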

The nature of experiment [4]: TOX21_p53_BLA_p4_viability: Viability Assessment in the Tox21 HCT-116 p53 Agonism Beta-lactamase Assay, Phase 4 (AID 2283597).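 Further: hits lower the luminescence signal meaning cytotoxicity.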 The method in brief: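 Cytotoxicity was inferred from loss of CellTiter-Glo luminescence. HCT116 cells had been dosed with compounds after 5 h plating, incubated 16 h at 37C and 5% CO2, and exposed to the CCF4-AM substrate for 2 h.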
Experiment [5] addresses Cellular tumor antigen p53 (Homo sapiens) (UniProt P04637). Put plainly: TOX21_p53_BLA_p5_ratio: Tox21 HCT-116 p53 Agonism Beta-lactamase Assay, Ratio, Phase 5 (AID 2283599). The method in brief:
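Beta-lactamase reporter ratio (blue 460 nm over green 530 nm, 405 nm excitation) after 2 h CCF4-AM loading, in HCT-116 cells exposed 16 h at 37 C to compounds pinned at 217-fold dilution. Increases relative to DMSO baseline scored.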

A short description of experiment [6]: TOX21_p53_BLA_p5_viability: Viability Assessment in the Tox21 HCT-116 p53 Agonism Beta-lactamase Assay, Phase 5 (AID 2283600). The essentials:
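Luciferase-coupled ATP quantitation of cells treated for 16 h (37C, 5% CO2) with test chemicals delivered in DMSO via a 217-fold dilution; 4000 cells/well; reagent incubated 30 min at room temperature before luminescence reading.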

The target of experiment [7] is Cellular tumor antigen p53 (Homo sapiens) (UniProt P04637). Put plainly: TOX21_p53_BLA_p4_ratio: Tox21 HCT-116 p53 Agonism Beta-lactamase Assay, Ratio, Phase 4 (AID 2283601). The essentials: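 Signal is the blue/green (460nm/530nm) ratio of cleaved versus uncleaved CCF4-AM substrate, read after 2 h substrate loading. Cells were HCT116 carrying the p53-responsive beta-lactamase reporter, dosed 16 h at 37C, 5% CO2; CellTiter-Glo measured in parallel.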
Cellular tumor antigen p53 (Homo sapiens), sequence (P04637 whole entry, looked up): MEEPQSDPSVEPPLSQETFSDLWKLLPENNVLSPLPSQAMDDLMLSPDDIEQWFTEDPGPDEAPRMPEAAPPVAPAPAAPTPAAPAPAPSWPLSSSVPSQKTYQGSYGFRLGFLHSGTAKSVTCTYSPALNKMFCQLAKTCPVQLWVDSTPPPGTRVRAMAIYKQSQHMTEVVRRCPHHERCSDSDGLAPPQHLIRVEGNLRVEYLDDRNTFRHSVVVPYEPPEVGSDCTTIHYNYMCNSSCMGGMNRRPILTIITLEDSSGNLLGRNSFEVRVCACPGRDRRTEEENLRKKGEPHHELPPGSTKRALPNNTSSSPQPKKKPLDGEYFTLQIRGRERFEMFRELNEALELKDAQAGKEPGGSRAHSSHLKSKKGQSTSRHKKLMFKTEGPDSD

The nature of experiment [8]: Tanguay_ZF_120hpf_MORT_legacy: (Legacy) Oregon State University Tanguay Lab 120 Hour Post-fertilization zebrafish Assay for Mortality (AID 2283633).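 On AC50: fitted as increase in binary mortality versus DMSO negative control.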 The method in brief: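 Dechorionated Tropical 5D wild-type zebrafish embryos, one per well from 6 hpf, were statically exposed at 28C in the dark until 120 hpf (0.64% DMSO final). Mortality was scored as present/absent by brightfield microscopy, fitted positively versus DMSO.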

Experiment [9] can be described thus: ATG_XTT_Cytotoxicity: Cytotoxicity Assessment in the Attagene TRANS-FACTORIAL HepG2 Assay (AID 2283584). The method in brief:
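HepG2 human liver cells, transiently transfected with multiple GAL4-UAS reporter units, were dosed and read at 24 h by XTT as cell number. Loss of signal was fitted relative to DMSO negative control baseline.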

A short description of experiment [10]: TOX21_p53_BLA_p2_viability: Viability Assessment in the Tox21 HCT-116 p53 Agonism Beta-lactamase Assay, Phase 2 (AID 2283591).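 Further: compound exposure lasted 16 h at 37 °C; actives lower the ATP signal meaning cytotoxicity.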 The method in brief:
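Cytotoxicity readout: CellTiter-Glo ATP luminescence, 30 min at room temperature, after the beta-lactamase read. Cells were HCT116 exposed 16 h at 37C to compounds pin-transferred at 217-fold dilution from DMSO stocks.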

SMILES strings stand for the structures. Results filed as inconclusive are left out. Some structures have more than one record in an assay (separate samples or runs), and their calls can disagree. Activity calls are given as the source filed them. How the source made its calls: active means hit-call score of the fitted dose curve at least 0.9, where 1 is the maximum; inconclusive means response in the unintended direction; inactive means score below 0.9.

Turning to `CNC(=O)ON=C(SC)C(=O)N(C)C`, the outcome in experiment [1], in experiment [2], in experiment [3], in experiment [4], in experiment [5] and in [6] was inactive. The outcome in experiment [7] and in [8] was inactive.
As for `CCOP(=S)(OCC)Oc1cc(C)nc(C(C)C)n1`, the result in [1], in experiment [2], in [3], in experiment [4], in experiment [6] and in experiment [7] was inactive. For the same compound, in experiment [8], the result was inactive. Moreover, the AC50 in experiment [2] is 49.5 µM (active); in experiment [3] it was 67.9 µM (active); in experiment [5], 41.7 µM (active); in [6], 36.1 µM (active).
As for `CCOP(=S)(OCC)Oc1ccc2c(C)c(Cl)c(=O)oc2c1`, the result in experiment [9], in [1], in experiment [2], in experiment [3], in experiment [4] and in [5] was inactive. For the same compound, the result in experiment [6], in [7] and in experiment [8] was inactive.
As for `CON=C(C(=O)OC)c1ccccc1CON=C(C)c1cccc(C(F)(F)F)c1`, the AC50 in experiment [1] is 1.25 µM (active); in [3] it was 3.12 µM (active); in experiment [5], 2.24 µM (active); in [7], 1.65 µM (active). Also, the compound was called inactive in [2], in experiment [4], in experiment [6] and in [8].
Consider `CSC1=N[C@@](C)(c2ccccc2)C(=O)N1Nc1ccccc1`, for which the outcome in [1], in [2], in [3], in [4], in [5] and in [6] was inactive. Moreover, in experiment [7], the result was inactive. In addition, the AC50 in experiment [8] is 12.6 µM (active).
In the case of `CCCCN(CC)c1c([N+](=O)[O-])cc(C(F)(F)F)cc1[N+](=O)[O-]`, the outcome in experiment [1], in [2], in experiment [3], in experiment [4], in [5] and in [6] was inactive. The result in experiment [8] was inactive.
In the case of `CC(C)N(C(=O)SCC(Cl)=C(Cl)Cl)C(C)C`, the result in [1], in [2], in experiment [3], in experiment [4], in experiment [5] and in experiment [6] was inactive. Besides, the outcome in experiment [7] and in [8] was inactive.
In the case of `CSc1nnc(C(C)(C)C)c(=O)n1N`, the result in [1], in experiment [2], in experiment [3], in experiment [4], in [5] and in experiment [6] was inactive. Moreover, the result in experiment [7] and in experiment [8] was inactive.
As to `CCOP(=S)(OCC)Oc1ccc([N+](=O)[O-])cc1`, the AC50 in experiment [1] was 89.3 µM (active). The result in [1], in experiment [2], in [3], in experiment [5] and in [8] was inactive.
As to `C#CCC1=C(C)C(OC(=O)C2C(C=C(C)C)C2(C)C)CC1=O` (stereo not drawn), the outcome in experiment [9], in experiment [2], in experiment [3], in experiment [4], in experiment [5] and in experiment [6] was inactive. In addition, the result in experiment [7] and in [8] was inactive. Further, the AC50 in [10] was 45.8 µM (active); in [1] it was 86.7 µM (active).
In the case of `CC(=NC#N)N(C)Cc1ccc(Cl)nc1`, the result in experiment [1], in experiment [2], in experiment [3], in experiment [4], in [5] and in experiment [6] was inactive. The outcome in [7] and in [8] was inactive.
Consider `CC1(C(=O)Nc2ccc(O)c(Cl)c2Cl)CCCCC1`, for which the outcome in experiment [1], in [2], in [3], in experiment [4], in experiment [5] and in experiment [6] was inactive. Further, the result in experiment [7] and in [8] was inactive.
Turning to `CCOC(=O)CC(SP(=O)(OC)OC)C(=O)OCC` (stereo not drawn), the result in [1], in experiment [2], in experiment [3], in experiment [4], in experiment [5] and in [6] was inactive. The result in experiment [7] and in experiment [8] was inactive.
Turning to `Cc1cc(C2CC2)nc(Nc2ccccc2)n1`, the figures for the AC50 in experiment [10], in experiment [4] and in experiment [7] were 62.2 µM (active), 64.9 µM (active) and 72.6 µM (active), respectively. The result in [1], in [2], in experiment [3], in experiment [5], in experiment [6] and in experiment [8] was inactive.
As to `S=C1NCCN1`, the result in experiment [1], in [2], in experiment [3], in experiment [4], in experiment [5] and in experiment [6] was inactive. Moreover, the outcome in experiment [7] was inactive.
Regarding `COc1cc(OC)nc(Sc2cccc(Cl)c2C(=O)O)n1`, the result in experiment [1], in experiment [2], in experiment [3], in experiment [4], in experiment [5] and in experiment [6] was inactive. Also, the result in experiment [7] and in experiment [8] was inactive.
Take `COc1ccc(C(=CC(=O)N2CCOCC2)c2ccc(Cl)cc2)cc1OC`: the compound was classed as inactive in [9], in [3], in experiment [4], in experiment [6], in experiment [7] and in [8].
As to `CN(C)NC(=O)CCC(=O)O`, the result in experiment [1], in experiment [2], in experiment [3], in [4], in [5] and in [6] was inactive. For the same compound, the result in [7] and in experiment [8] was inactive.
Regarding `O=c1ccc(=O)[nH][nH]1`, the result in experiment [1], in experiment [2], in [3], in [4], in experiment [5] and in experiment [6] was inactive. Further, the outcome in experiment [7] and in experiment [8] was inactive.
`CC[C@H](C)[C@H]1O[C@]2(C=C[C@@H]1C)C[C@@H]1C[C@@H](C/C=C(\C)[C@@H](O[C@H]3C[C@H](OC)[C@@H](O[C@H]4C[C@H](OC)[C@@H](NC)[C@H](C)O4)[C@H](C)O3)[C@@H](C)/C=C/C=C3\CO[C@@H]4[C@H](O)C(C)=C[C@@H](C(=O)O1)[C@]34O)O2`: the AC50 was 59.1 µM (active) in [1]; 14.4 µM (active) in experiment [2]; 54.1 µM (active) in experiment [3]; 8.89 µM (active) in experiment [4]; 56.9 µM (active) in [5]; 14.9 µM (active) in experiment [6]. Also, the AC50 in [7] is 32.7 µM (active); in experiment [8] it was 5.52 µM (active).
For `CCC(=O)Nc1ccc(Cl)c(Cl)c1`, the outcome in experiment [9], in experiment [1], in [2], in experiment [3], in experiment [4] and in [5] was inactive. For the same compound, the result in experiment [6], in experiment [7] and in experiment [8] was inactive. Moreover, the AC50 in experiment [1] is 88 µM (active); in experiment [3], 72.7 µM (active).
As for `Nc1c(Cl)cc([N+](=O)[O-])cc1Cl`, in experiment [9], the compound was called inactive.
In the case of `CC(C)=CC1C(C(=O)OCN2C(=O)C3=C(CCCC3)C2=O)C1(C)C` (stereo not drawn), the result in [1], in experiment [2], in experiment [3], in experiment [4], in experiment [5] and in [6] was inactive. Further, the result in experiment [7] and in experiment [8] was inactive. The AC50 in experiment [4] was 46.1 µM (active).
Turning to `COP(=O)(OC)C(O)C(Cl)(Cl)Cl` (stereo not drawn), the result in experiment [1], in [2], in experiment [3], in experiment [4], in experiment [5] and in experiment [6] was inactive. Moreover, the result in experiment [7] and in experiment [8] was inactive.
In the case of `CCOP(=O)(NC(C)C)Oc1ccc(SC)c(C)c1` (stereo not drawn), the compound was called inactive in experiment [9], in experiment [1], in experiment [2], in experiment [3], in experiment [4] and in experiment [5]. Also, the result in experiment [6], in experiment [7] and in [8] was inactive.
With `C[Si](Cn1cncn1)(c1ccc(F)cc1)c1ccc(F)cc1`, the result in [1], in experiment [2], in [3], in experiment [4], in experiment [5] and in [6] was inactive. For the same compound, the result in [7] and in [8] was inactive. Besides, the results for the AC50 in experiment [4] and in [7] were 53 µM (active) and 55.6 µM (active), respectively.
For the compound `C#CC(C)(C)NC(=O)c1cc(Cl)cc(Cl)c1`, the result in experiment [9], in [1], in experiment [2], in experiment [3], in experiment [4] and in [5] was inactive. The result in experiment [6], in experiment [7] and in experiment [8] was inactive.

What is called AC50 is the concentration at which the activity in the assay is half-maximal.
